The text below walks through data of PubChem BioAssay AID588511 (Johns Hopkins Ion Channel Center, 2011).

Screen size: about 310,000 compounds; about 3,600 (1.2%) were called active.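 The calls were made as follows: active = ratio plate-corrected score three or more library SD toward inhibition, starting fluorescence score within five deviations; inactive = the rest.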 This excerpt belongs to a sample that is enriched for actives.

Anoctamin-1 (Mus musculus), sequence (Q8BHY3 whole entry, looked up): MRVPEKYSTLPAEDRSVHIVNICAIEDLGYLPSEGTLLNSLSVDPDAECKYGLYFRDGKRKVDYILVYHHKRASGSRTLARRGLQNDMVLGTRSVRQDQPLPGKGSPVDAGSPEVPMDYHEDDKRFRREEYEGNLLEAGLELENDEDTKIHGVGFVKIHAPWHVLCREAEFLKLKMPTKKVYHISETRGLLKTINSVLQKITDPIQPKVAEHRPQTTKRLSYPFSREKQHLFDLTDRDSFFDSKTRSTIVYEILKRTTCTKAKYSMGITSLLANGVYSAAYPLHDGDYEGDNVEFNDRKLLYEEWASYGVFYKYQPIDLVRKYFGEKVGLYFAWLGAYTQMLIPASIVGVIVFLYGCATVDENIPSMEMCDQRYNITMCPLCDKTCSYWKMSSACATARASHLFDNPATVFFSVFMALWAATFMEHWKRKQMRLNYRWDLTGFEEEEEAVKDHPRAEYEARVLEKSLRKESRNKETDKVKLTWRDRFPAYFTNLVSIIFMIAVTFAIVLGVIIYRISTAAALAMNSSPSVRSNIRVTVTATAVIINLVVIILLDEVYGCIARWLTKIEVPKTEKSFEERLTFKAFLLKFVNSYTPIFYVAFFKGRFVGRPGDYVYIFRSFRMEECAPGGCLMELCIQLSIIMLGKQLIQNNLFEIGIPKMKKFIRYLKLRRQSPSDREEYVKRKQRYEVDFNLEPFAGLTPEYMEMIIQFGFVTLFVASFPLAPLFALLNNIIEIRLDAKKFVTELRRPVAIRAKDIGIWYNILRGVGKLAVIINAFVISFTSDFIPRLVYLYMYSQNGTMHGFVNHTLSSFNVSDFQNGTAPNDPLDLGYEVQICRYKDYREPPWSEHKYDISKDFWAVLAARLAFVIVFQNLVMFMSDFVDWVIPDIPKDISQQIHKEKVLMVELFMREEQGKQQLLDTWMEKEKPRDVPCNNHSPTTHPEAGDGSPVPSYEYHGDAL

The assay has as its target Anoctamin-1 (Mus musculus) (UniProt Q8BHY3). In words: blockers of mouse ANO1 Ca-activated Cl channel – cell-based, HTS, primary screen (AID 588511).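 As to normalized B-score (activity score, 25-100; higher = stronger inhibition): score derived from kinetic fluorescence span divided by baseline fluorescence per well.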 The note with it: HEK293 TMEM16A/YFP iodide influx fluorescence, ionomycin; at 10 µM.
Consider `O=C(Nc1cc(-c2ccccc2)nn1-c1ccccc1F)c1ccc([N+](=O)[O-])cc1`, for which the normalized B-score (activity score, 25-100; higher = stronger inhibition) result is “inactive”.

As for `CC(=N\NC(=O)c1cc(Br)ccc1O)/C(=N/O)C(=O)Nc1ccccc1`, the normalized B-score (activity score, 25-100; higher = stronger inhibition) was 25 (active).

On to `N#Cc1c(-c2ccccc2)nc(SCc2ccc([N+](=O)[O-])cc2)[nH]c1=O`, for which the normalized B-score (activity score, 25-100; higher = stronger inhibition) entry is “inactive”. Then `O=c1[nH]c(SCc2cccc(F)c2)nc2ccccc12`, with “inactive”.

Take `Cc1nc2ccccc2cc1OCc1ccc(F)cc1`: the normalized B-score (activity score, 25-100; higher = stronger inhibition) was 25 (active).

For `O=C(NC(=S)Nc1ccc(Cl)c(C(=O)O)c1)c1cncc(Br)c1`, the normalized B-score (activity score, 25-100; higher = stronger inhibition) entry was “inactive”.

With `FC(F)(F)c1cccc(NC(=S)Nc2cccc(Cl)c2)c1`, the normalized B-score (activity score, 25-100; higher = stronger inhibition) was 100 (active).

`CCOC(=O)C1=C(CN2CCCCCC2)NC(=O)NC1c1cccc([N+](=O)[O-])c1` (stereo not drawn): the normalized B-score (activity score, 25-100; higher = stronger inhibition) entry is “inactive”. Under `O=S(=O)(Nc1ccccc1Br)c1cccs1` stands “inactive”. Turning to `CCCc1cc(-c2nc(-c3ccc(C)cc3)cs2)ccn1`, the normalized B-score (activity score, 25-100; higher = stronger inhibition) result was “inactive”.

As for `COC(=O)CCSc1cc([N+](=O)[O-])cc2c1c(C1OCCS1)nn2-c1ccccc1` (stereo not drawn), the normalized B-score (activity score, 25-100; higher = stronger inhibition) entry is “inactive”.

For `CC(=O)Nc1c2c(nn1-c1ccc(C)cc1C)CS(=O)C2` (stereo not drawn), the normalized B-score (activity score, 25-100; higher = stronger inhibition) entry was “inactive”. Then `COc1ccc(CN2CN(C3CCCC3)CSC2=S)cc1`, with “inactive”; and `Cc1cc(/C=C2\SC(=O)N(C)C2=O)c(C)n1-c1cccc(C(=O)O)c1`, with “inactive”.

For the molecule `COc1ccc(CCNC(=O)C(=O)NCC2OCCN2S(=O)(=O)c2ccc(F)cc2)cc1OC` (stereo not drawn), the normalized B-score (activity score, 25-100; higher = stronger inhibition) result is “inactive”. For `COc1ccc(-c2csc(NC(=O)COC(=O)c3ccc(Br)o3)n2)cc1`, the normalized B-score (activity score, 25-100; higher = stronger inhibition) entry is “inactive”. Under `CCOC(=O)C1CCN(c2ncnc3c2oc2ccc(Br)cc23)CC1` stands 100 (active); under `COc1ccc(C(=O)OCC(=O)Nc2ccc3[nH]c(=O)[nH]c3c2)c(OC)c1OC`, “inactive”. Under `COc1ccccc1CNC(=O)CNC(=O)c1cn(-c2ccccc2OC)c(=O)c2ccccc12` stands “inactive”; under `Cc1nc(CNS(=O)(=O)c2ccc(Oc3ccccc3)cc2)cs1`, 100 (active). On to `O=[N+]([O-])C(=c1ccc2c(c1)N1C3=C(CCCC3)CC3CCCCC31N=2)[N+](=O)[O-]` (stereo not drawn), for which the normalized B-score (activity score, 25-100; higher = stronger inhibition) entry is “inactive”. Under `Cc1ccc(S(=O)(=O)NC(=O)Nc2nc(-c3ccc(F)c(F)c3)cs2)cc1` stands “inactive”. For `COc1ccc(C(C#N)(CC(=O)O)c2cnccn2)cc1OC` (stereo not drawn), the normalized B-score (activity score, 25-100; higher = stronger inhibition) entry was “inactive”. Under `COc1ccc(OC)c2sc(NC(=O)C3COc4ccccc4O3)nc12` (stereo not drawn) stands “inactive”.

`NS(=O)(=O)c1ccc(N=Cc2ccc(Br)s2)cc1`: the normalized B-score (activity score, 25-100; higher = stronger inhibition) entry was “inactive”. In the case of `CC(C)C[C@@H](COc1ccccc1)N1CCN(CC(C)C)CCC1=O`, the normalized B-score (activity score, 25-100; higher = stronger inhibition) result is “inactive”. Under `COc1ccc(CCNC(=O)c2nnc(CS(=O)(=O)c3ccccc3)o2)cc1OC` stands “inactive”. Under `CC(=O)c1cc(CN2CCC(C(=O)Nc3cccc(-c4cscn4)c3)CC2)cs1` stands 25 (active); under `COc1ccc(F)cc1C(=O)C1CCCN(C(=O)CCc2ccccn2)C1` (stereo not drawn), “inactive”; under `COc1cc(Cl)c(C)cc1NC(=O)CSc1nnc(-c2cccnc2)n1Cc1ccco1`, “inactive”. Under `O=C(NCc1ccc(Cl)cc1)NCc1ccc(Cl)cc1` stands “inactive”. In the case of `S=C(NCc1cccs1)Nc1ccc(Cl)cc1`, the normalized B-score (activity score, 25-100; higher = stronger inhibition) is 25 (active). Under `CC1=CC2=NC(=O)/C(=C/c3coc4ccccc4c3=O)C(=N)N2O1` stands “inactive”. For `C=CCn1c2ccccc2c2nnc(SCc3[nH]c(=O)[nH]c3C(=O)CCCCC(=O)OCC)nc21`, the normalized B-score (activity score, 25-100; higher = stronger inhibition) result was “inactive”. Take `COc1cccc(-n2c(=O)c3c(C)c(C(=O)N(C)C)sc3n(CC(=O)NCCc3ccc(OC)c(OC)c3)c2=O)c1`: the normalized B-score (activity score, 25-100; higher = stronger inhibition) entry is “inactive”. Then `CCOC(=O)c1cccc(NC(=O)CCOc2ccccc2)c1`, with “inactive”; and `CSCc1ccc(C(=O)Nc2cc(C)cc(C)c2)cc1`, with “inactive”. On to `CC1CCN(C(=O)c2cccc(S(=O)(=O)N3CCCc4ccccc43)c2)CC1`, for which the normalized B-score (activity score, 25-100; higher = stronger inhibition) entry is “inactive”. Then `S=C(NCC1CCCO1)N1CCN(c2ccc(Cl)c(Cl)c2)CC1` (stereo not drawn), with 100 (active). Then `C/C(=N\NS(=O)(=O)c1ccc(Cl)cc1)c1ccc(NC(=O)c2ccco2)cc1`, with “inactive”. Take `Cc1ccc(NC(=O)CN(C)CC(=O)Nc2cccc(F)c2)cc1[N+](=O)[O-]`: the normalized B-score (activity score, 25-100; higher = stronger inhibition) is 100 (active).

In the case of `N#CC1=C(SCc2ccc(C#N)cc2)N=C(N)C(c2nc(-c3ccccc3)cs2)C12CCCCC2` (stereo not drawn), the normalized B-score (activity score, 25-100; higher = stronger inhibition) result is “inactive”. Then `Cc1c(CN2CC[C@@H](N3CCN(c4ccccn4)CC3)[C@H](O)C2)[nH]c2ccc(F)cc12`, with “inactive”.
